The list is not random: actives were taken first. Their share in the collection is about 2.3%.
TRPV1 PAM – HTS Assay for Compounds that Act as Potentiators of the Vanilloid Receptor 1; Transient receptor potential cation channel subfamily V member 1 (Homo sapiens), Q8NER1; TRPV1-expressing cells, Fluo-8 calcium influx, capsaicin EC20 potentiation; potentiation, % at 8.33 µM; actives 0.02% (n = 320,000); AID 540277, 2011; in the data active means potentiation above about 80%; inconclusive means between about 30% and that limit; further: 0% is about no effect
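Cells expressing TRPV1 were dye-loaded with Fluo-8 and read kinetically: 10 s baseline, 3 min after compound (agonist portion), then 2 min after EC20 capsaicin (allosteric enhancer portion). Calcium-bound dye fluorescence at 480/520 nm.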
ELG1 repair inh – qHTS screen for small molecules that inhibit ELG1-dependent DNA repair in human embryonic kidney (HEK293T) cells expressing luciferase-tagged ELG1. HEK293T ELG1-luciferase reporter, luminescence, 16 h; DNA damage induced by 5-fluorouridine. Potency, µM (doses to about 46.1 µM), without a hit: at the highest dose activity change, negative = inhibition, hits mostly inhibitors. actives 2.3% (n = 330,000). AID 504467, 2011; further: potency means the concentration at half of the fitted maximal effect; on the % scale 0 is the no-effect control and ±100 the full control effect; nearly all actives have a fitted effect of over 55% in size
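Reporter activity after DNA damage by 5-fluorouridine is monitored. Compound-treated cells incubate 16 hr at 37 °C, then ONE-Glo is added for 30 min before luminescence reading.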
Giardia kill – Small Molecules that selectively kill Giardia lamblia: qHTS; actives 0.15% (n = 340,000); activity change, % at 7.66 µM, hits read low; AID 540267, 2011; Giardia lamblia trophozoite viability; in the data active means activity change below about -80%; inconclusive means between about -30% and that limit;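 further: parasites exposed to compound for two days anaerobically before the ATP read; on the % scale 0 is the no-effect control and ±100 the full control effect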
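Trophozoites 100 cells/well + cpd; 48 hrs, 37 deg C, anaerobic. ATPLite 1-Step added, 15-30 min RT, luminescence read (ATP-based viability).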
TRPV1 ag – HTS Assay for Compounds that Act as Agonists of the Vanilloid Receptor 1; actives 0.19% (n = 320,000); TRPV1-expressing cells, Fluo-8 calcium influx, agonist mode; activation, % at 8.33 µM; Transient receptor potential cation channel subfamily V member 1 (Homo sapiens), Q8NER1; AID 540275, 2011; in the data active means activation above about 80%; inconclusive means between about 30% and that limit; further: 0% is about no effect
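Fluo-8 calcium influx in TRPV1-expressing cells, kinetic read (ex 480/em 520 nm). Compound added and read 3 min for agonist activity, followed by capsaicin at EC20 final and 2 min further read for enhancement.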
FUS suppressor – qHTS for Suppressors of FUS Proteinopathy: Primary screen using FUS-linked yeast assay. S. cerevisiae FUS-expressing, growth rescue, OD600, 24 h. Potency, µM (doses to about 76.6 µM), hits mostly activators. actives 0.24% (n = 390,000). AID 1347120, 2019;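 further: potency means the concentration at half of the fitted maximal effect; plate controls were DMSO vehicle for no effect and reference control for full effect; nearly all actives have a fitted effect of over 55% in size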
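Cultures pregrown in 2.5% raffinose medium are shifted to minimal medium containing 2% galactose to express toxic FUS. Compounds are tested at several concentrations. After 24hr at 30C, growth is quantified at 600 nm absorbance.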
ELG1 FLuc counter – qHTS screen for small molecules that inhibit ELG1-dependent DNA repair: Hit Confirmation in Cell-Based Luciferin Assay | Potency, µM (series often up to 46.1 µM), inactives show at the top dose activity change, negative = inhibition, most hits filed as inhibitors | cell-free firefly luciferase luminescence counter-screen, ViewLux | shares compounds with ELG1 repair inh | actives 3% (n = 350); further: potency means the concentration at half of the fitted maximal effect; on the % scale 0 is the no-effect control and ±100 the full control effect
ELG1 Luc conf – HTS assay for small molecules that inhibit ELG1-dependent DNA repair in human embryonic kidney (HEK293T) cells expressing luciferase-tagged ELG1: Hit Confirmation; shares compounds with ELG1 repair inh; HEK293T ELG1-luciferase levels, luminescence; cells co-treated with 5-fluorouridine; Potency, µM (highest dose often 46.1 µM), for the others: at the highest dose activity change, negative = inhibition, most hits filed as inhibitors; actives 68% (n = 670); AID 624248, 2012; further: potency means the concentration at half of the fitted maximal effect; on the % scale 0 is the no-effect control and ±100 the full control effect; nearly all actives have a fitted effect of over 55% in size
ELG1-Luc MMS – confirmation of human ELG1 repair inhibitors, MMS stimulated; shares compounds with ELG1 repair inh; HEK293T luciferase-tagged ELG1 level, MMS stimulated; Potency, µM (doses to about 46.1 µM), without a hit: top-dose activity change, negative = inhibition, actives largely listed as inhibitors; actives 53% (n = 670); AID 624249; further: potency means the concentration at half of the fitted maximal effect; on the % scale 0 is the no-effect control and ±100 the full control effect; nearly all actives have a fitted effect of over 60% in size
ELG1 5FU viab – qHTS screen for small molecules that inhibit ELG1-dependent DNA repair: Hit Confirmation with 5FU Viability. shares compounds with ELG1 repair inh. cell viability with 5-FU, ELG1-dependent repair. Potency, µM (titrated, usually from 46.1 µM), inactives show top-dose activity change, negative = viability loss, actives largely listed as cytotoxic. 670 tested, under 10 active. AID 624250, 2012;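 further: ELG1-luc HEK293T cells cotreated with 5-fluorouridine at 10 µM final; potency means the concentration at half of the fitted maximal effect; viability measured 16 h after compound addition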
ELG1 MMS viab – qHTS screen for small molecules that inhibit ELG1-dependent DNA repair: Hit Confirmation with MMS Viability; shares compounds with ELG1 repair inh; Cell viability with MMS, ELG1-dependent DNA repair; Potency, µM (doses to about 46.1 µM), for inactives: at the top dose activity change, negative = viability loss, actives largely listed as cytotoxic; actives 33% (n = 670);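 further: ELG1-luc HEK293T cells co-treated with 10 µM MMS; potency means the concentration at half of the fitted maximal effect; viability read 16 h after compound addition; on the % scale 0 is the no-effect control and ±100 the full control effect; nearly all actives have a fitted effect of over 60% in size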
ELG1 unstim viab – qHTS screen for small molecules that inhibit ELG1-dependent DNA repair: Hit Confirmation with Unstimulated Viability Assay | Potency, µM (doses to about 45.9 µM), inactives show at the top dose activity change, negative = loss of viability, usual class: cytotoxic | shares compounds with ELG1 repair inh | actives 8% (n = 900) | cell viability counter-screen, unstimulated, luminescence | AID 624252, 2012;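 further: potency means the concentration at half of the fitted maximal effect; compound exposure lasted 16 hours before reading; on the % scale 0 is the no-effect control and ±100 the full control effect; nearly all actives have a fitted effect of over 55% in size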
FLuc biochem – qHTS screen for small molecules that inhibit ELG1-dependent DNA repair: Hit Confirmation in Biochemical Luciferin Assay. purified firefly luciferase, luminescence counter-screen. AID 624253, 2012. shares compounds with ELG1 repair inh. actives 10% (n = 350). Potency, µM (highest dose often 57.5 µM), for the others: at the top dose activity, negative = inhibition, actives largely listed as inhibitors; further: potency means the concentration at half of the fitted maximal effect; on the % scale 0 is the no-effect control and ±100 the full control effect
An asterisk follows results filed as active. Unless noted, the call rests on the fitted dose curve; in most records, active means well fitted curve in the direction sought with a large enough effect; inconclusive means small, poorly fitted or top-dose-only effect, or another doubt; inactive means no such curve, though single readings can be large; an effect the other way counts as inactive or inconclusive.

For O=C(NNc1ccnc2cc(Cl)ccc12)C1CCCCC1 the results were TRPV1 PAM -17.8, ELG1 repair inh 0.517µM*, Giardia kill 6.8, TRPV1 ag inconclusive, FUS suppressor inactive, ELG1 FLuc counter -16.6%, ELG1 Luc conf -8.9%, ELG1-Luc MMS 0.889µM*, ELG1 5FU viab -5.4%, ELG1 MMS viab 0.706µM*, ELG1 unstim viab inconclusive and FLuc biochem -7.8%.
O=C(C1=C[C@H](c2ccc(Br)cc2)C[C@H](OCc2ccc(CO)cc2)O1)N1CCN(Cc2ccc3c(c2)OCO3)CC1 was read as TRPV1 PAM 22.7, ELG1 repair inh 9.2µM*, Giardia kill inconclusive, TRPV1 ag -1.3, FUS suppressor inactive, ELG1 FLuc counter inconclusive, ELG1 Luc conf 7.92µM*, ELG1-Luc MMS inconclusive, ELG1 5FU viab inconclusive, ELG1 MMS viab -5.8%, ELG1 unstim viab inconclusive and FLuc biochem -8.5%.
For O=C(NC1CCCCCCC1)c1cc(COc2ccc3ncccc3c2)on1 the results were TRPV1 PAM -4.4, ELG1 repair inh 1.64µM*, Giardia kill -16.8, TRPV1 ag inconclusive, FUS suppressor inactive, ELG1 FLuc counter -12.4%, ELG1 Luc conf 17.7µM*, ELG1-Luc MMS 1.12µM*, ELG1 5FU viab -2.8%, ELG1 MMS viab 1.41µM*, ELG1 unstim viab inconclusive and FLuc biochem inconclusive.
For C=CC[C@@H](CC(=O)N[C@H](CO)Cc1ccccc1)C(=O)NC[C@H](OC(=O)[C@@H](CC=C)Cc1ccc(F)cc1)c1ccccc1 the results were ELG1 repair inh 4.61µM*, Giardia kill -19.9, FUS suppressor inconclusive, ELG1 Luc conf inconclusive, ELG1-Luc MMS 9.96µM*, ELG1 5FU viab inconclusive, ELG1 MMS viab 3.1% and ELG1 unstim viab -4.3%.
`COc1cccc(-c2cc(C(=O)Nc3c(C)nn(Cc4ccccc4Cl)c3C)no2)c1` gave FUS suppressor inactive.
COc1ccc(CNC(=O)C(c2ccc(C)o2)N(Cc2cccs2)C(=O)Cc2cccs2)cc1 (stereo not drawn) was read as TRPV1 PAM -0.8, ELG1 repair inh 20.6µM*, Giardia kill 28.5, TRPV1 ag 0.5, FUS suppressor inactive, ELG1 FLuc counter -13.9%, ELG1 Luc conf 11.2µM*, ELG1-Luc MMS inconclusive, ELG1 5FU viab 3.7%, ELG1 MMS viab -4.3%, ELG1 unstim viab inconclusive and FLuc biochem 3.3%.
For CC(/C=N/n1c(-c2ccncc2)n[nH]c1=S)=C\c1ccco1 the results were TRPV1 PAM -6.7, ELG1 repair inh 2.59µM*, Giardia kill -13.8, TRPV1 ag 4.7, FUS suppressor inconclusive, ELG1 Luc conf 12.5µM*, ELG1-Luc MMS 6.28µM*, ELG1 5FU viab -2.4%, ELG1 MMS viab -22.6% and ELG1 unstim viab -2.4%.
Screening CN(c1ncnc(N)c1[N+](=O)[O-])C1CCCCC1 returned TRPV1 PAM 1.2, ELG1 repair inh 1.83µM*, Giardia kill -0.8, TRPV1 ag -1.1, FUS suppressor inactive, ELG1 Luc conf 3.15µM*, ELG1-Luc MMS 12.5µM*, ELG1 5FU viab -8.4%, ELG1 MMS viab -5.0% and ELG1 unstim viab inconclusive.
For O=C(COCc1cc(-c2cccs2)on1)N1CCN(c2ccccc2)CC1 the results were FUS suppressor inactive.
`O=C(c1ccc(Cl)c(S(=O)(=O)N2CCOCC2)c1)N1CCN(c2ccccc2)CC1` gave TRPV1 PAM 1.1, ELG1 repair inh 0.082µM*, Giardia kill -22.9, TRPV1 ag -1.5, FUS suppressor inactive, ELG1 FLuc counter 47.8%, ELG1 Luc conf inconclusive, ELG1-Luc MMS -2.0%, ELG1 5FU viab -6.7%, ELG1 MMS viab -17.0%, ELG1 unstim viab inconclusive and FLuc biochem -7.0%.
Screening CCCOc1ccc(/C=N/NC(=O)CN2CCCCC2)cc1OCC returned TRPV1 PAM -0.8, ELG1 repair inh -0.4%, Giardia kill 4.8, TRPV1 ag 0.1 and FUS suppressor inactive.
For O=C(/C=C/c1cccnc1)c1ccc([N+](=O)[O-])cc1 the results were TRPV1 PAM -3.2, ELG1 repair inh -10.0%, Giardia kill 41.5, TRPV1 ag -0.6 and FUS suppressor inactive.
CCC(=O)N1CCN(c2ccc(NC(=O)c3ccc([N+](=O)[O-])o3)cc2)CC1 was read as TRPV1 PAM inconclusive, ELG1 repair inh -16.3%, Giardia kill inconclusive, TRPV1 ag -2.5 and FUS suppressor inactive.
`CCOC(=O)c1[nH]c(C)c(CCC(=O)NCc2ccc(OC(C)C)cc2)c1C` gave FUS suppressor inactive.
For Cn1c(=O)c([N+](=O)[O-])c(N2CCSCC2)c2ccccc21 the results were TRPV1 PAM -15.7, ELG1 repair inh inconclusive, Giardia kill 2.0, TRPV1 ag inconclusive and FUS suppressor inactive.
`CNC(=O)c1cc(-c2cccs2)on1` gave ELG1 unstim viab -5.7%.
